# Results published in PubChem BioAssay (Tox21).
# Results filed as inconclusive are left out. A number with no mark means an inactive call. The source made the active and inactive calls. Calls come from the whole dose curve; as a rule, active = well fitted inhibition curve with a large enough effect in the repeat runs; inconclusive = weak or mixed curves, or effect the other way; inactive = no such curve, though single readings can be large or run the other way.
# Target: Androgen receptor (Homo sapiens) (UniProt P10275)
# Sequence (P10275 whole entry, looked up): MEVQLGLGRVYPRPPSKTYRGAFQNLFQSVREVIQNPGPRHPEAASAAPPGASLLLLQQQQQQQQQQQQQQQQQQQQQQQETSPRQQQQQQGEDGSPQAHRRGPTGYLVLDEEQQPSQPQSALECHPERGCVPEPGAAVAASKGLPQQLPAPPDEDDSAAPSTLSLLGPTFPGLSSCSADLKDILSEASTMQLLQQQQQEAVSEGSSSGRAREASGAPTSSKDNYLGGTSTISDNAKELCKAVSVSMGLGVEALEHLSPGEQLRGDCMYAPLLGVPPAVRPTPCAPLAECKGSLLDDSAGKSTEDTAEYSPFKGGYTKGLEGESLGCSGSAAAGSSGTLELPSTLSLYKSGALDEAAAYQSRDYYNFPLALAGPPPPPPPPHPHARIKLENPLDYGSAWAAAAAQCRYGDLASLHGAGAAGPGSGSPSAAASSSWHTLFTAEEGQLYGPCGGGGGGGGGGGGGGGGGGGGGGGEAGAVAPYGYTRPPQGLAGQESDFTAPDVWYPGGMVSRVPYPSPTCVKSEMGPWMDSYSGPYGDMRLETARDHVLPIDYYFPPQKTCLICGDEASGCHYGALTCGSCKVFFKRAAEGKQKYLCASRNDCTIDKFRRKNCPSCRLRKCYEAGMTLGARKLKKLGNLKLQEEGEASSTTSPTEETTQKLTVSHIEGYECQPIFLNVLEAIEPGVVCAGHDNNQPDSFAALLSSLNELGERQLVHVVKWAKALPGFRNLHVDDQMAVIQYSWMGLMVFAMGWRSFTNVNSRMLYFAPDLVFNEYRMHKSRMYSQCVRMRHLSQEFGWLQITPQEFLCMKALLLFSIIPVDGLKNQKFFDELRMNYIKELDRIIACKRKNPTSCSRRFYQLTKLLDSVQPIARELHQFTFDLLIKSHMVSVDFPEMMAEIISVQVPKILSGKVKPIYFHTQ
# Assay: qHTS assay to identify small molecule antagonists of the androgen receptor (AR) signaling pathway using the MDA cell line (AID 743042; note: nearly all actives have a fitted effect of over 55% in size)
# Conditions: MDA-kb2 AR-luc, MMTV luciferase, R1881 antagonist, 16 h; series mostly up to 70.3 µM; activity change, negative = inhibition: at the top concentration
# Method in brief: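 MDA-kb2 breast carcinoma cells carrying MMTV-luciferase (AR/GR responsive) were co-treated with compounds and the agonist R1881 for 16 h at 37C. Inhibition read as ONE-Glo luminescence; CellTiter-Fluor fluorescence measured in parallel for cytotoxicity.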
# % is set by controls: 0 for no effect and ±100 for the full control effect.
Structure (SMILES),"activity change, negative = inhibition",outcome
Nc1cccc(S(=O)(=O)O)c1,0.494%,–
Cc1ncc(CO)c(CN)c1O,-3.22%,–
COC(=O)C(C)O (centres undefined),-18.6% [at 95 µM],–
N#Cc1ccc(C(c2ccc(C#N)cc2)n2cncn2)cc1,–,inactive
Cc1cc(S(=O)(=O)O)c(N)cc1Cl,-16.2% [at 95 µM],–
Cc1c(C(=O)NCCO)[n+](=O)c2ccccc2n1[O-],-1.21%,–
CC(C)(C)c1cccc(O)c1,4.99%,–
CCCCc1ccc2nc(NC(=O)OC)[nH]c2c1,215% [at 32.5 µM],–
Cc1cc2nc(N)sc2cc1C,139% [at 95 µM],–
